# In ChEMBL document CHEMBL3988442, “University of Dundee, Small-Polar-MMV Screening Library” (2021):
# Out of some 48,000 compounds screened, about 13,000 (27%) showed an effect of 50% or more. This is one part of the list.
# Test system: Wolbachia pipientis
# Assay: Anti-Wolbachia Cell-Based Screen
# Type: functional
# Parameters: scale not given: in the data most compounds retested in dose-response had high values
# Conditions: 5 µM
row,SMILES,Percent Effect [%]
1,CCN(CC)c1nc2sc(C(=O)NCC(=O)OC)cc2s1,-6.557
2,O=C(NCc1ccccn1)NCc1ccc(Cl)s1,100.6
3,CCN(c1ccc(C(=O)NCc2ccnc(C)n2)cc1)C(C)C,-16.63
4,CCc1[nH]c2c(CNc3cc(C)nc(NC)n3)cc(C)cc2c1C,7.086
5,O=C(NCc1cccnc1)N1CCC2(CC(=O)N(c3ccsc3)C2)C1.O=C(O)C(F)(F)F (centres undefined),89.85
6,CN(Cc1csc(-c2ccccc2)n1)C(=O)CCn1ccccc1=O,-32.35
7,CCCc1nnsc1C(=O)N1CCN(CC(O)C2CC2)CC1.Cl (centres undefined),-6.099
8,Cc1cnn(C2CCCN(C(=O)c3cc(-c4cccs4)n[nH]3)C2)c1 (centres undefined),-22.99
9,COc1cnc(N2C[C@@H](CN3CCOCC3)[C@@H](CO)C2)nc1,-6.772
10,COc1ccc2c(c1)C(NCCc1ccccn1)CCCO2 (centres undefined),1.37
11,O=C(O)C(F)(F)F.O=C(O)C(F)(F)F.c1cncc(OCc2nnn3c2CN(Cc2ccsc2)CCC3)c1,-20.94
12,COc1cc(CN2CCCC2)ccc1Oc1ccc2c(c1)CC(CN)O2 (centres undefined),-3.423
13,O=C(Cn1cc(C2CC2)nn1)NC(c1cc(F)ccc1F)C1CC1 (centres undefined),-5.532
14,COC[C@@H]1CC[C@H]2[C@H](CCN2S(=O)(=O)Cc2ccccc2)O1,24.17
15,Cc1n[nH]c(C2CN(C(=O)c3cc(C4CC4)on3)CCO2)n1 (centres undefined),119.9
16,O=C(c1ccc(O)c(Cl)c1)N1C[C@@H](CN2CCCCCC2)[C@@H](CO)C1,-0.5835
17,CN(C)C1CCN(C(=O)c2cc3c(s2)CCN3C(=O)C2CC2)CC1.O=C(O)C(F)(F)F,-3.085
18,CCN(C(=O)NCc1cccnc1N(C)C)C(C)c1cccnc1 (centres undefined),-18.28
19,Cc1ccc(NC2CCN(C(=O)CCc3ccccc3)CC2)nn1,109.9
20,Cc1cnn(CCNC(C)C(=O)NCCc2cccs2)c1 (centres undefined),5.747
21,O=C(Nc1nc(-c2ccccc2)ns1)N1CCN(C(=O)C2CC2)CC1,-11.4
22,CCc1nnc2n1CCN(CCC(=O)Nc1sccc1C#N)C2,88.78
23,Cc1noc(C(C)C)c1C(=O)NCC(c1cccs1)N(C)C (centres undefined),102.8
24,N#Cc1ccc(OCCN2CCc3c(ncn3C3CC3)C2)cc1,2.68
25,COc1ccc(CN(Cc2c[nH]cn2)CC2CCCO2)c(OC)c1.O=C(O)CC(O)(CC(=O)O)C(=O)O (centres undefined),99.96

row,SMILES,Percent Effect [%]
1,COc1ccc(CNC(=O)NC2CCC(O)CC2)c(C(F)(F)F)c1 (centres undefined),20.35
2,Cn1cc(CN2CCS(=O)(=O)C(C)(C)C2)cn1,112.3
3,O=C(CN1CCC(c2cccc(F)c2)C1)NCC(F)(F)F (centres undefined),-23.91
4,CC(=O)N1CCCN(C(=O)NCc2ccccn2)CC1,-1.258
5,Cn1cnn(CC(=O)NCc2ccccc2F)c1=O,-8.996
6,Cc1ccc(C(=O)Nc2ccccc2N2CCCC2)n1C,84.28
7,CSC(C)C(=O)N1CCN(CCO)CC1 (centres undefined),-9.9
8,Cc1cccc(CNC2CCCc3c2cnn3C)c1.Cl (centres undefined),0.5584
9,Cc1ccc(C(C)N(C)Cc2nc3c(cnn3C)c(=O)[nH]2)cc1 (centres undefined),-5.253
10,CN(Cc1nnc(C2CC2)n1C)C1CCN(CCc2ccncc2)C1 (centres undefined),-12.03
11,Cc1n[nH]c(CCC(=O)N2CCOC(Cc3ccccc3)C2)c1C (centres undefined),0.4396
12,COc1c(C)cnc(CN2CCCCC2CCN2CCOCC2)c1C (centres undefined),0.5923
13,CC(C)n1c(C2CCCN(CC(=O)NC3CC3)C2)nc2ccccc21 (centres undefined),-1.015
14,CC(C)c1nccn1C1CCCN(C(=O)c2ccsc2)C1 (centres undefined),-9.917
15,CCc1ccc(CN2CCC(=O)N(CC3CC3)C(C(C)C)C2)nc1 (centres undefined),-6.583
16,O=C(NCCc1ccccc1)NCCN1CCC(c2cccs2)CC1,129.5
17,C=C(C)COc1cccc(C(=O)N(C)Cc2cc(CC)no2)c1,-19.24
18,Cc1n[nH]c(C2CN(CCCOc3cccc(Cl)c3)CCO2)n1 (centres undefined),17.53
19,O=C1NCCN1C1CCN(Cc2nc(-c3ccsc3)no2)CC1,100.1
20,NC(=O)CC1CCN(C(=O)NCC2(c3ccccc3F)CC2)CC1,3.443
21,O=C(NCC1CCOC1)c1csc(-c2cccc(Cl)c2)n1 (centres undefined),7.495
22,COc1cc(N(C)CCC(O)c2ccccc2)ncn1 (centres undefined),13.13
23,CN1CCCN(C(=O)NCCNc2cnccn2)CC1,104.7
24,O=S(=O)(N[C@H]1CC[C@H]1NC1Cc2ccccc2C1)c1cccnc1,1.504
25,O=C(Cn1ccc2ccccc21)Nc1cc(N2CCCC2)ncn1,-7.456

row,SMILES,Percent Effect [%]
1,CNC(=O)C1CCCN1c1nc(C)c2ccccc2n1 (centres undefined),9.069
2,CCc1ncc(C(=O)NCCNC(=O)Cc2ccc(F)cc2)s1,-2.58
3,CCN(Cc1ccco1)C(=O)NCC(c1cccs1)N(C)C (centres undefined),-4.593
4,C[C@H]1CN(c2ccccn2)C[C@@]12CCN(Cc1cccnc1)C2=O.O=C(O)C(F)(F)F.O=C(O)C(F)(F)F,111.4
5,FC(F)(F)c1cccc(N2CCC(NCc3cccnc3)CC2)c1,10.28
6,O=C(NC[C@H]1OC[C@@H](NC(=O)C2CCCC2)[C@@H]1O)c1ccncc1,0
7,Cc1ccc(S(=O)(=O)N2CC(C)Oc3ncccc32)c(C)c1 (centres undefined),-17.54
8,CS(=O)(=O)N1CCC2(CC1)CN(CCn1cccn1)C(=O)CO2,-11.65
9,c1ccc(CCCN2CCOC(Cn3cccn3)C2)cc1 (centres undefined),128.6
10,COc1ccccc1CN1CCCC(n2cccn2)C1 (centres undefined),-0.1221
11,COc1ccc2[nH]cc(C(=O)N3C[C@@H](O)[C@H](N4CCOCC4)C3)c2c1,129.4
12,COCCN1CC(C(=O)NCc2ccc(C)s2)CC1=O (centres undefined),-3.089
13,COc1ccnc(N2C[C@@H](NS(=O)(=O)N(C)C)[C@H](C(C)C)C2)n1,1.494
14,Cc1cc(CN2CCc3nn(C)c(=O)cc3C2)on1,13.66
15,CC(C)NC(=O)Nc1ccc2c(c1)ncn2CC(=O)NCCN(C)C,117
16,Cc1ncc2c(n1)CN(CC(=O)Nc1nnc(C)s1)CC2,120.8
17,CC(C)(C)c1ncc(C(=O)NCCNS(C)(=O)=O)s1,118.2
18,COc1ccc(C(C(=O)O)N(C)Cc2ccon2)cc1Cl (centres undefined),4.9
19,CCNC(=O)N1CCC2(CC1)CCn1c(C3CC3)cnc12,0.3432
20,COc1nn(C)c2c1CCCN(C(=O)c1cccc3cccnc13)C2.O=C(O)C(F)(F)F,97.34
21,Cc1ccc(C(=O)NC2CCN(C(=O)Nc3ccncc3)CC2)o1,166.8
22,CN(C)C(=O)COCC1CN(S(C)(=O)=O)Cc2ncn(C)c21.O=C(O)C(F)(F)F (centres undefined),94.11
23,CN(CCNC(=O)NCc1ccncc1)C1CCCC1,0.2327
24,CS(=O)(=O)N1C[C@@H]2CC[C@H](C1)N(CCC(=O)NCc1ccccc1F)C2,-8.664
25,Cc1ccc(CNC(=O)C2CCCCN2C(=O)OC(C)(C)C)cn1 (centres undefined),1.092

row,SMILES,Percent Effect [%]
1,Cc1c(-c2cnn(C)c2)nc(N)c(C#N)c1-c1ccc(CO)o1,0.3251
2,CC(O)(CCc1ccccc1)CNC(=O)c1cccs1 (centres undefined),-8.464
3,Cc1nc(C2CCCN2CCCS(=O)(=O)N(C)C)no1 (centres undefined),-21.09
4,O=C(NCc1nnc2ccccn12)N1CCOC(c2ccsc2)C1 (centres undefined),-11.65
5,CCN1CCN(c2ccc(F)cc2C(C)NCc2ccncc2)CC1 (centres undefined),0.6189
6,CCC(NC(=O)CCNC(=O)c1ccccc1F)c1cc(C)ccn1 (centres undefined),-12.53
7,O=C(COc1ccccc1)N1CCC[C@]2(C[C@@H](OCC3CC3)CO2)C1,18.43
8,Cc1cc(C)n(C2CCCN(C(=O)CCOc3cccc(F)c3)C2)n1 (centres undefined),118.8
9,N#Cc1cccc(NS(=O)(=O)c2ccc(C(=O)O)cc2F)c1,100.6
10,Cn1cc(C2(C)CN(Cc3ccc(N4CCCC4)nc3)CCO2)cn1 (centres undefined),-5.624
11,NC(=O)C1(CNCc2csc(-c3cccs3)n2)CCOCC1,-0.8866
12,O=C(NCCCN1CCOCC1)c1cc(-c2ccc3c(c2)CCO3)n[nH]1,-1.634
13,O=C(c1ccco1)N1CC[C@@H](N2CCOCC2)[C@@H]1Cc1ccccc1,-19.81
14,O=C(O)C(F)(F)F.O=C([C@H]1CN(CCc2ccccc2)C[C@H]2OCC[C@@H]12)N1CCCO1,-7.584
15,CN(Cc1ccc(F)cc1)CC1(O)CCN(C(=O)c2ccsc2)C1 (centres undefined),101.4
16,COCc1nn(C)c2c1CCN(Cc1cnn(C)c1)C2.O=C(O)C(F)(F)F,-18.26
17,COc1c(C2CCCN2CC(=O)Nc2cc(C)no2)c(C)nn1C (centres undefined),-8.496
18,CC(C)C(=O)NC1CC2(CCN(CC(=O)N(C)C)CC2)c2ccccc21.O=C(O)C(F)(F)F (centres undefined),105.8
19,Cc1nnc(NC(=O)N2CCCN(C3CCCC3)CC2)s1,-2.14
20,CCCc1cc(NCCCC2CCOC2)n2nccc2n1 (centres undefined),-21.79
21,CSc1ncccc1C(=O)N1C[C@H]2CC[C@@H]1CN(C(C)=O)C2,3.365
22,O=C(c1ccc2nncn2c1)N1CCCC(n2ccnc2)C1 (centres undefined),105.7
23,Cc1noc(C)c1CCC(=O)N(C)C(C)c1cccs1 (centres undefined),-6.492
24,Cc1ccc(F)c(C(=O)Nc2cccc(CCN3CCCC3)c2)c1,-3.643
